The sample as a whole holds a higher share of hits than the screen did.
Eya2 phos inh: Eya2 (human) phosphatase inhibition; O00167; recombinant Eya2, OMFP fluorescence dephosphorylation (OMFP is methylfluorescein phosphate); Potency, µM (series often up to 76.9 µM), for the others: at the top dose activity, negative = inhibition, actives largely listed as inhibitors; actives 0.006% (n = 330,000); AID 488837; further: on the % scale 0 is the no-effect control and ±100 the full control effect
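Eya2 protein (added as 0.2 uM solution) was preincubated with compound for 10 min at ambient temperature in 50 mM HEPES pH 7.5, 50 mM NaCl, 5 uM MgCl2, 0.05% BSA, 1 mM DTT. OMFP (added at 50 uM) then reacted 10 min; fluorescence read at 485/525 nm.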
ClpP mod: qHTS Assay for Activators of ClpP. ATP-dependent Clp protease proteolytic subunit (Bacillus subtilis (strain 168)), P80244. purified B. subtilis ClpP, FRET peptide cleavage, 20 min. Potency, µM (doses to about 57.5 µM), without a hit: at the top dose activity change, negative = active. actives 1.9% (n = 340,000). AID 651965, 2013; active means well fitted falling curve with a large enough effect; inconclusive means small, poorly fitted or top-dose-only effect; inactive means no such curve, though single readings can be large or run the other way; further: the source files actives as falling curves though it sought activators and does not explain the sign; nearly all actives have a fitted effect of over 65% in size
Target sequence (P80244 whole entry, looked up): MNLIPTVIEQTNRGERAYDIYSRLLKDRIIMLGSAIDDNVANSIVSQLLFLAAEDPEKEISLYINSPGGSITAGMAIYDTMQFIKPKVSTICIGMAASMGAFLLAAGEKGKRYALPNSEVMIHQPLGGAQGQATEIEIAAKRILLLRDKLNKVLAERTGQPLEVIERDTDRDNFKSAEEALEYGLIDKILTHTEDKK
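Buffer: 100 mM Tris/HCl pH8, 100 mM KCl, 0.05% low protease BSA, 2.5% glycerol, 0.01% Tween-20. ClpP 10 microg/mL final; 20 min RT; delta FRET normalized to ADEP and DMSO controls.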
USP2a inh: inhibitors of human ubiquitin-specific protease USP2a; actives 0.01% (n = 330,000); Potency, µM (top dose mostly 38.3 µM), for inactives: top-dose activity change, negative = inhibition, most hits filed as inhibitors; AID 463254; USP2 core, Ub-CHOP2 coupled fluorogenic reporter, 485/531;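 further: plate controls were DMSO wells for no effect and full inhibition by NEM control for full effect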
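USP2 core (10nM final) preincubated 30min RT with compound in 20mM Tris-HCl pH 8.0, 2mM CaCl2, 2mM beta-mercaptoethanol, 0.05% CHAPS; 25nM Ub-CHOP2 plus 25nM reporter substrate added, fluorescence (Ex485/Em531) read after 60min.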
GALK inhibitor: inhibitors of human galactokinase | Purified GALK, Kinase-Glo residual ATP luminescence | Potency, µM (highest dose often 57.5 µM), for the others: top-dose activity change, negative = inhibition, actives largely listed as inhibitors | actives 0.007% (n = 270,000); further: on the % scale 0 is the no-effect control and ±100 the full control effect
Target sequence (P51570 whole entry, looked up): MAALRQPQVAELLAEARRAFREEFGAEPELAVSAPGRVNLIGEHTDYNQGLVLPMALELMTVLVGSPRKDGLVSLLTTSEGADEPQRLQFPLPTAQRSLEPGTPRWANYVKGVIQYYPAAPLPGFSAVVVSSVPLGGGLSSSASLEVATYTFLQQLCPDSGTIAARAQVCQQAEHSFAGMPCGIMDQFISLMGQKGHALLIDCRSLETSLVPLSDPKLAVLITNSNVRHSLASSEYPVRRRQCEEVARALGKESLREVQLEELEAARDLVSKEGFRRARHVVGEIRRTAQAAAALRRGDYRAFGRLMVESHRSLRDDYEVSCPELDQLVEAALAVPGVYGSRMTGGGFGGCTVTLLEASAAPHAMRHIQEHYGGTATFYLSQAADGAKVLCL
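The enzyme phosphorylates galactose (100 uM) using ATP (35 uM); inhibition is detected as higher residual ATP, quantified by bioluminescence after 1 h reaction at room temperature, pH 8.0.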
* marks the source's active call; other numbers are inactive results; [ ] = remark or other dose. Unless noted, the call rests on the fitted dose curve; in most records, active means well fitted inhibition curve with a large enough effect; inconclusive means small, poorly fitted or top-dose-only effect, or effect the other way; inactive means flat fitted curve, though single readings scatter. Potency means the concentration at half of the fitted maximal effect.

`COc1ccc(-c2nnc(-c3cccs3)o2)cc1OC` gave Eya2 phos inh 2%, ClpP mod 32µM*, USP2a inh 2% and GALK inhibitor -3%.
`O=C1COc2ccc(C(=O)CCl)cc2N1` gave Eya2 phos inh 5%, USP2a inh 3% and GALK inhibitor 4%.
For COc1ccccc1OCC(=O)N1CCNC1=O the results were Eya2 phos inh 1%, ClpP mod 0%, USP2a inh 3% and GALK inhibitor -1%.
`O=C(NCC1CCCO1)C1c2ccccc2C(=O)N1Cc1ccc2c(c1)OCO2` (stereo not given) gave Eya2 phos inh 0%, ClpP mod 22µM*, USP2a inh 2% and GALK inhibitor -1%.
For CN(c1ncnc2c1c(-c1ccccc1)cn2-c1cccc(Cl)c1)C1CCCCC1 the results were ClpP mod -18%.
Screening CCOC(=O)C1CCN(C(=O)c2cccs2)CC1 returned Eya2 phos inh 0%, ClpP mod -2%, USP2a inh 4% and GALK inhibitor 0%.
O=C(Cn1c(-c2cccs2)cc2cc(Cl)ccc21)N1CCN(c2ccccc2)CC1 was read as ClpP mod 25µM*.
`c1coc(-c2ccnc3nc(-n4cccc4)nn23)c1` gave Eya2 phos inh inconclusive, USP2a inh -5% and GALK inhibitor 4%.
`COc1ccc2nc(Nc3nc(CSc4nc5ccccc5[nH]4)cc(=O)[nH]3)nc(C)c2c1` gave Eya2 phos inh -14%, ClpP mod -3%, USP2a inh 3% and GALK inhibitor 0%.
`N#Cc1c(N)oc(-c2ccco2)c1-c1ccco1` gave Eya2 phos inh 16%, ClpP mod 25µM*, USP2a inh 1% and GALK inhibitor -1%.
Screening Nc1c(S(=O)(=O)c2cccs2)c2nc3ccccc3nc2n1Cc1cccs1 returned Eya2 phos inh 15%, ClpP mod 32µM*, USP2a inh -1% and GALK inhibitor 4%.
For CCN(CC)c1ccc2cc(C(=O)Nc3cccnc3N3CCOCC3)c(=O)oc2c1 the results were Eya2 phos inh -3%, USP2a inh -1% and GALK inhibitor -1%.
`COc1ccc(-c2cc(C(F)(F)F)nc(SCCC(=O)Nc3cc(C)on3)n2)cc1` gave ClpP mod 35µM* and GALK inhibitor 2%.
`O=C(OCc1cc(=O)n2nc(-c3cccs3)sc2n1)c1cccc(Cl)c1` gave ClpP mod -13%.
O=c1c2ccccc2nc(/C=C/c2ccc(Br)cc2)n1CCCO was read as Eya2 phos inh -13%, ClpP mod 13%, USP2a inh 1% and GALK inhibitor -2%.
`CCn1nc(C)c(/C=N/NC(=O)c2ccc3c(c2)c(C)c(C)n3Cc2ccccc2)c1C` gave Eya2 phos inh -5%, ClpP mod 10µM*, USP2a inh -5% and GALK inhibitor -1%.
`CCOC(=O)COc1c(OC)cc(Cl)cc1C1Nc2ccccc2C(=O)N1c1ccccc1` (stereo not given) gave Eya2 phos inh -30%, ClpP mod 28µM*, USP2a inh inconclusive and GALK inhibitor -2%.
Screening COc1cc2c(=O)n(CC3CCCO3)c(=O)n(CC(=O)Nc3cccc(Cl)c3)c2cc1OC (stereo not given) returned Eya2 phos inh 33%, ClpP mod 32µM*, USP2a inh 2% and GALK inhibitor 2%.
Screening COC(=O)c1cc2c(ccn2-c2ccc(F)cc2)n1CC(=O)C(C)(C)C returned Eya2 phos inh 2%, ClpP mod 25µM*, USP2a inh 1% and GALK inhibitor -1%.
`CCCCCOc1ccc(/C=C/C(=O)Nc2sc(C)c(C)c2C(=O)OCC)cc1OC` gave ClpP mod -13%.
CCc1nnc(SCc2cn3c(C)cc(C)nc3n2)n1N was read as Eya2 phos inh -10%, ClpP mod 11µM*, USP2a inh 1% and GALK inhibitor 3%.
`COc1ccc(-c2ccc(C(=O)Nc3ccc(OC)nc3)c3occc23)c(C)c1` gave ClpP mod 35µM*.
Screening COc1cc2c(cc1NC(=O)COc1ccc3ccccc3c1)oc1ccccc12 returned Eya2 phos inh -1%, ClpP mod 3.2µM*, USP2a inh 3% and GALK inhibitor -1%.
For CCn1nnnc1SCC(=O)NNC(=O)C1CCCCC1 the results were Eya2 phos inh -20%, ClpP mod -4%, USP2a inh -6% and GALK inhibitor 1%.
Screening Cc1cccc(C(=O)OCC(=O)NC(=O)c2ccccc2)c1O returned Eya2 phos inh 8%, ClpP mod 13µM* and USP2a inh 0%.
CCOC(=O)C(=CNc1nc(-c2ccccc2)c(C(=O)Nc2ccc(-c3ccccc3)cc2)s1)C(=O)OCC was read as Eya2 phos inh -1%, ClpP mod 13µM*, USP2a inh 4% and GALK inhibitor 3%.
COC(=O)c1c(S(N)(=O)=O)c2ccccc2n1C was read as Eya2 phos inh 2%, ClpP mod 28µM*, USP2a inh -2% and GALK inhibitor -1%.
`Cc1oc2cc(O)ccc2c(=O)c1-c1cnn(-c2ccccc2)c1` gave Eya2 phos inh inconclusive, ClpP mod 32µM*, USP2a inh -1% and GALK inhibitor 3%.
For CCOC(=O)c1cc2c(ccn2C)n1Cc1cc(C)ccc1C the results were Eya2 phos inh -13%, ClpP mod -15%, USP2a inh -1% and GALK inhibitor 1%.
For COC(=O)C1=CN(Cc2cccs2)C=C(C(=O)OC)C1c1cccc(OC)c1OC the results were Eya2 phos inh 20%, ClpP mod 32µM*, USP2a inh -2% and GALK inhibitor -5%.
For CCCCC(=O)Nc1cccc(-c2nc3ncccc3o2)c1 the results were Eya2 phos inh -5%, ClpP mod 16µM*, USP2a inh 6% and GALK inhibitor 7%.
For O=C(C1=C(O)C(=O)N(c2nccs2)C1c1ccccc1)c1cc2ccccc2o1 (stereo not given) the results were Eya2 phos inh inconclusive, USP2a inh inconclusive and GALK inhibitor -4%.
COc1ccc(N2CCN(CCCNC(=O)CCCn3c(=O)[nH]c4ccsc4c3=O)CC2)cc1 was read as Eya2 phos inh 11%, ClpP mod -7%, USP2a inh 0% and GALK inhibitor 2%.
`CC1CC(C)CN(C(=O)CCn2c(=O)oc3ccccc32)C1` (stereo not given) gave Eya2 phos inh 4%, ClpP mod -1%, USP2a inh -4% and GALK inhibitor 0%.
